Assay results taken from ChEMBL document CHEMBL1961873, “Compounds: GSK PKIS; Assays: Nanosyn kinase panel” (2012).

Legend:
[1] = target: Mitogen-activated protein kinase 3 (Homo sapiens) (UniProt P27361); settings: at 1 µM;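 further: values are mean percent inhibition of MAPK3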
[2] = target: SRSF protein kinase 3 (Homo sapiens) (UniProt Q9UPE1); settings: at 0.1 µM
[3] = target: SRSF protein kinase 3 (Homo sapiens) (UniProt Q9UPE1); settings: at 1 µM
[4] = target: Mitogen-activated protein kinase 14 (Homo sapiens) (UniProt Q16539); settings: at 0.1 µM
[5] = target: Mitogen-activated protein kinase 14 (Homo sapiens) (UniProt Q16539); settings: at 1 µM
[6] = target: Mitogen-activated protein kinase 11 (Homo sapiens) (UniProt Q15759); settings: at 0.1 µM
[7] = target: Mitogen-activated protein kinase 11 (Homo sapiens) (UniProt Q15759); settings: at 1 µM
[8] = target: T1, Mitogen-activated protein kinase 13 (Homo sapiens) (UniProt O15264); settings: at 0.1 µM
T1 sequence (whole entry): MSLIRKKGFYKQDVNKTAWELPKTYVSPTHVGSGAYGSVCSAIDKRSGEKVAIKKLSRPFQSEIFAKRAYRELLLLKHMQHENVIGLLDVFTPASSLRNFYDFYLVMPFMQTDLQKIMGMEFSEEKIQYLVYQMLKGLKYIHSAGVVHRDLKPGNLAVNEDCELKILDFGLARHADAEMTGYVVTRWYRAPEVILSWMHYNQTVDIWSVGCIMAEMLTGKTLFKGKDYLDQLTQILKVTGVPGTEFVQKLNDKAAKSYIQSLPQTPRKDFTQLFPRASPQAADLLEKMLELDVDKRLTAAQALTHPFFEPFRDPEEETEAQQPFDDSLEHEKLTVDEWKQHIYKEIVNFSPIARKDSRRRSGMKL

[9] = target: T1, Mitogen-activated protein kinase 13 (Homo sapiens); settings: at 1 µM
[10] = target: T2, Mitogen-activated protein kinase 12 (Homo sapiens) (UniProt P53778); settings: at 0.1 µM
T2 sequence (whole entry): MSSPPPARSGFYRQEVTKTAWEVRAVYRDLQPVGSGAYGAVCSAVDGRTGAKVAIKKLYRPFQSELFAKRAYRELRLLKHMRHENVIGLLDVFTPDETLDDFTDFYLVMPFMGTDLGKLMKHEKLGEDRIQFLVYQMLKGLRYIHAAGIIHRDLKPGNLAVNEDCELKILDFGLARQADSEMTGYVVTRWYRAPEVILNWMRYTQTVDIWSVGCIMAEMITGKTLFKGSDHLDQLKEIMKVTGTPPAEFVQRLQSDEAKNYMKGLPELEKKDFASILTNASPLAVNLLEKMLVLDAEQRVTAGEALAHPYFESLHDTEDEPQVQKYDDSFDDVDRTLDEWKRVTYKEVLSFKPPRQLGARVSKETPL

[11] = target: T2, Mitogen-activated protein kinase 12 (Homo sapiens); settings: at 1 µM
[12] = target: SRSF protein kinase 1 (Homo sapiens) (UniProt Q96SB4); settings: at 0.1 µM
[13] = target: SRSF protein kinase 1 (Homo sapiens) (UniProt Q96SB4); settings: at 1 µM
[14] = target: Phosphatidylinositol 4,5-bisphosphate 3-kinase catalytic subunit alpha isoform (Homo sapiens) (UniProt P42336); settings: at 0.1 µM
[15] = target: Phosphatidylinositol 4,5-bisphosphate 3-kinase catalytic subunit alpha isoform (Homo sapiens) (UniProt P42336); settings: at 1 µM
[16] = target: T3, Phosphatidylinositol 4,5-bisphosphate 3-kinase catalytic subunit delta isoform (Homo sapiens) (UniProt O00329); settings: at 0.1 µM
T3 sequence (whole entry): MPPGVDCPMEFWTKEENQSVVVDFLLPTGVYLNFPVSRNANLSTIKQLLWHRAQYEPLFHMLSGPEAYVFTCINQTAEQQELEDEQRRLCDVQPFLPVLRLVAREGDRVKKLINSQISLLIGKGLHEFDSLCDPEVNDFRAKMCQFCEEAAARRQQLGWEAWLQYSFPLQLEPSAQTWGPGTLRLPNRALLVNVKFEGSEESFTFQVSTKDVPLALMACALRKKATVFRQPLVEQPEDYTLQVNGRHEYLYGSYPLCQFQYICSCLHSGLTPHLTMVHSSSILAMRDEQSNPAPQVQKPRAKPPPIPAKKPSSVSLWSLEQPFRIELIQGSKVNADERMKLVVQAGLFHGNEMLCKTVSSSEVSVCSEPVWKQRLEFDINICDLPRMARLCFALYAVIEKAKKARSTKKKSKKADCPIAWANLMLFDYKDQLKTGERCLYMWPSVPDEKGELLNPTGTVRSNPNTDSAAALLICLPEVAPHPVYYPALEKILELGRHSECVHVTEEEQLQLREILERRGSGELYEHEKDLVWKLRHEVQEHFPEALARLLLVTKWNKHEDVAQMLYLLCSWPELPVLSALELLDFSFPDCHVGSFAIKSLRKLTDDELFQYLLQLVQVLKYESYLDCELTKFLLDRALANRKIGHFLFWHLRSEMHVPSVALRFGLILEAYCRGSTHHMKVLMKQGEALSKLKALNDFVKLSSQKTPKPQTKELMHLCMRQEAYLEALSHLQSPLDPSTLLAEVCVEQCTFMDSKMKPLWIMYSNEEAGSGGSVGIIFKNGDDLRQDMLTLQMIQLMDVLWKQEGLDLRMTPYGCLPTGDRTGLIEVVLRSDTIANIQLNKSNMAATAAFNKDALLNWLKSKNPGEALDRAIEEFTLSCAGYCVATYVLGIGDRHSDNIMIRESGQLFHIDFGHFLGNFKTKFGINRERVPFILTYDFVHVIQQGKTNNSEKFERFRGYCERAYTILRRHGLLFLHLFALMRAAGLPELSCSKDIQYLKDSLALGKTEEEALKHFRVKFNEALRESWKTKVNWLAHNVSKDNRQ

[17] = target: T3, Phosphatidylinositol 4,5-bisphosphate 3-kinase catalytic subunit delta isoform (Homo sapiens); settings: at 1 µM
[18] = target: Phosphatidylinositol 4-kinase beta (Homo sapiens) (UniProt Q9UBF8); settings: at 0.1 µM
[19] = target: Phosphatidylinositol 4-kinase beta (Homo sapiens) (UniProt Q9UBF8); settings: at 1 µM
[20] = target: Sphingosine kinase 1 (Homo sapiens) (UniProt Q9NYA1); settings: at 0.1 µM;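 further: mean percent inhibition of SPHK1 activity, measured within the GSK PKIS screening panel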
Chain of Sphingosine kinase 1 (Homo sapiens) (Q9NYA1 whole entry): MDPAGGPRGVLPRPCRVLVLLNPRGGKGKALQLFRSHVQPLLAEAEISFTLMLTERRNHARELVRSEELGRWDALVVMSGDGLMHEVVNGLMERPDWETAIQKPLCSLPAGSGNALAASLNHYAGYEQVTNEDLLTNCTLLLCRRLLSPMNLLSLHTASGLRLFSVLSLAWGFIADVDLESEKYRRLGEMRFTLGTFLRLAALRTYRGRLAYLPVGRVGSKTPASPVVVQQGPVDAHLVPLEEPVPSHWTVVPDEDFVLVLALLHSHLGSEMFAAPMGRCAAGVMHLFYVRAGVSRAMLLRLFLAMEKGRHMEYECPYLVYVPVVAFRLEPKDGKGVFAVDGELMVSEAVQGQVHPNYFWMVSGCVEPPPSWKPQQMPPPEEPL

Chain of SRSF protein kinase 3 (Homo sapiens) (Q9UPE1 whole entry): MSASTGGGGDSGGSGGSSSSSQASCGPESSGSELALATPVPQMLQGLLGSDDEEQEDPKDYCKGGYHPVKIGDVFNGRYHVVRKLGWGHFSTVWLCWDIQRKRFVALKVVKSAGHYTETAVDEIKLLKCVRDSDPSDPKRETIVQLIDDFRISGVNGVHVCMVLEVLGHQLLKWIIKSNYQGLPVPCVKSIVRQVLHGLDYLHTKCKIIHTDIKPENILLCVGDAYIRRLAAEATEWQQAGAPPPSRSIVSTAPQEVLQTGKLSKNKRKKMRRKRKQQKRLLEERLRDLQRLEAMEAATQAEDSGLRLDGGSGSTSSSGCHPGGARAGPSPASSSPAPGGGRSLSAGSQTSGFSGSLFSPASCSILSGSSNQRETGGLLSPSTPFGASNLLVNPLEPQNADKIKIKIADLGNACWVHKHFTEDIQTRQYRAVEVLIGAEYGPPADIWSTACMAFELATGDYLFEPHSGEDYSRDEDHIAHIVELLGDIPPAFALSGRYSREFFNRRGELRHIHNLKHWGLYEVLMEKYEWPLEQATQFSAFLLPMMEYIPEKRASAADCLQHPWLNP
Chain of SRSF protein kinase 1 (Homo sapiens) (Q96SB4 whole entry, canonical isoform): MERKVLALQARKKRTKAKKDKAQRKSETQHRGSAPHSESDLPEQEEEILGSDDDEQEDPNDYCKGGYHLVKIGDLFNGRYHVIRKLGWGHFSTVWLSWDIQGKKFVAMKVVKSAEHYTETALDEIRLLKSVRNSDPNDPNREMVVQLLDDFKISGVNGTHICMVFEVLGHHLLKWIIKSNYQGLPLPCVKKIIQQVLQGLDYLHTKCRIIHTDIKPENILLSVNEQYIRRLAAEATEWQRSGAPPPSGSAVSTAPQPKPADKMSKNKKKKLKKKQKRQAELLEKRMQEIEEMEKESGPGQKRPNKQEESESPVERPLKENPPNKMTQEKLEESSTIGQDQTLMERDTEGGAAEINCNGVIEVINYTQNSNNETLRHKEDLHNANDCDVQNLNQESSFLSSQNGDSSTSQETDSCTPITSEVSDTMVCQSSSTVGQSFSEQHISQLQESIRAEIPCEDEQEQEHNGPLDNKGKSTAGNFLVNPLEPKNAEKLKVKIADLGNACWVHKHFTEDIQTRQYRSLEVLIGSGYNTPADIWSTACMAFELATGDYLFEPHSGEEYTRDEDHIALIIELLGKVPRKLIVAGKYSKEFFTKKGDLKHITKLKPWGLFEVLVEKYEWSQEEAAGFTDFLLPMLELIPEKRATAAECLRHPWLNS
Chain of Mitogen-activated protein kinase 14 (Homo sapiens) (Q16539 whole entry): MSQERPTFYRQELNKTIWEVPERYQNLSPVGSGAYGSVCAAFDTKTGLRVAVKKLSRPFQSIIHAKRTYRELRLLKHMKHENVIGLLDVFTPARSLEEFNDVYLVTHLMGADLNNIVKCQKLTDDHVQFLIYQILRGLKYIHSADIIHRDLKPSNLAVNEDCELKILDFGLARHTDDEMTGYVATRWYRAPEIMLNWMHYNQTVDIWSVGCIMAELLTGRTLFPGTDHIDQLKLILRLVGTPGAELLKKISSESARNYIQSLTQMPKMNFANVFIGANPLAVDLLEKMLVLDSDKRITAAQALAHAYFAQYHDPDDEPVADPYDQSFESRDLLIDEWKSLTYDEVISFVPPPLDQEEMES
Chain of Phosphatidylinositol 4,5-bisphosphate 3-kinase catalytic subunit alpha isoform (Homo sapiens) (P42336 whole entry, canonical isoform): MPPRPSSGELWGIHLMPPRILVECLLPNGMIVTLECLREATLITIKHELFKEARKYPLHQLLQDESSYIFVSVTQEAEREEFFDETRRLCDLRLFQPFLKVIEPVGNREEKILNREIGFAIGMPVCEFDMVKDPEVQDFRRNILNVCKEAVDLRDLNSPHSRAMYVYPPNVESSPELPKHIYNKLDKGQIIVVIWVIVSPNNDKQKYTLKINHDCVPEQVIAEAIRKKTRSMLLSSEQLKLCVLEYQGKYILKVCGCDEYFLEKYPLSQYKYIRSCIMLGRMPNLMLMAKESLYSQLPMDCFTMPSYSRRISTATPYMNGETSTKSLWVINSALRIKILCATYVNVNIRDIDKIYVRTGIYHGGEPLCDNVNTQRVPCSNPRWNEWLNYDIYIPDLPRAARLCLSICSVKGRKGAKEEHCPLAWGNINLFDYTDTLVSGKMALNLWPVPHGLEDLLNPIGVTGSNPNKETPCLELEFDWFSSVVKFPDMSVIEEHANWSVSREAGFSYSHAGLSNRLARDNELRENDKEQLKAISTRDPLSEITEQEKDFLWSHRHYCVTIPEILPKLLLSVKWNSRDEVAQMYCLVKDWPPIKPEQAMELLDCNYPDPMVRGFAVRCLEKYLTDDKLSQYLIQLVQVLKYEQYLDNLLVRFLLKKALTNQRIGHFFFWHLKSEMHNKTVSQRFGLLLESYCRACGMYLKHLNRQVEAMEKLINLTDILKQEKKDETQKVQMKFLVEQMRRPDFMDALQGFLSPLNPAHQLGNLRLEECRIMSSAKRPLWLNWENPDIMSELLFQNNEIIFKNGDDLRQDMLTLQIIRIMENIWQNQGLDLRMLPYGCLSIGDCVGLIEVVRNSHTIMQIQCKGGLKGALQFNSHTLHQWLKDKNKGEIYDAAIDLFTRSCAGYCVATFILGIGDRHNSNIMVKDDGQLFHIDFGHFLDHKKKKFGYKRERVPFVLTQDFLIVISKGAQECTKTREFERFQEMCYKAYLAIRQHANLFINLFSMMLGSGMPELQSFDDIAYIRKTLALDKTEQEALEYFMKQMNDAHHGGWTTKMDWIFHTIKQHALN
Chain of Mitogen-activated protein kinase 3 (Homo sapiens) (P27361 whole entry): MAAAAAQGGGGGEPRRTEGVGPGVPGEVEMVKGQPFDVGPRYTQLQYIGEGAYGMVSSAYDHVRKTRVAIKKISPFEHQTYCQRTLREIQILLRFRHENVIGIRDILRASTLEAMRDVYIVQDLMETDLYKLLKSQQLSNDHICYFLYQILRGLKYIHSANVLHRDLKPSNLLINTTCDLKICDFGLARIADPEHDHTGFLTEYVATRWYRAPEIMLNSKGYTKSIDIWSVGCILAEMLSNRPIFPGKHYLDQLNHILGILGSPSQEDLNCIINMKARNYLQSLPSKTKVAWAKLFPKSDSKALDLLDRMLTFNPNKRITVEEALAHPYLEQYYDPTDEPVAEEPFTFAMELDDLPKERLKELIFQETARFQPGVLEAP
Chain of Mitogen-activated protein kinase 11 (Homo sapiens) (Q15759 whole entry): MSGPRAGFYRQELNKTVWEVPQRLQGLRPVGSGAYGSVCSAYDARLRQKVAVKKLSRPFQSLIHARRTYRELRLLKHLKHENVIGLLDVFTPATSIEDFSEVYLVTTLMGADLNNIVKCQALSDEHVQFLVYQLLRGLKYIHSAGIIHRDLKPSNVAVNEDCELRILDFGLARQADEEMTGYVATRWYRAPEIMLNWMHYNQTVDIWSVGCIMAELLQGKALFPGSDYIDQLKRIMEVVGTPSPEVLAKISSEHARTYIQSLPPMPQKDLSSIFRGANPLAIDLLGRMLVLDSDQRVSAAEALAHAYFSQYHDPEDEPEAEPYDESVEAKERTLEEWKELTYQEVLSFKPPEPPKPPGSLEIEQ
Chain of Phosphatidylinositol 4-kinase beta (Homo sapiens) (Q9UBF8 2-816 limits assumed): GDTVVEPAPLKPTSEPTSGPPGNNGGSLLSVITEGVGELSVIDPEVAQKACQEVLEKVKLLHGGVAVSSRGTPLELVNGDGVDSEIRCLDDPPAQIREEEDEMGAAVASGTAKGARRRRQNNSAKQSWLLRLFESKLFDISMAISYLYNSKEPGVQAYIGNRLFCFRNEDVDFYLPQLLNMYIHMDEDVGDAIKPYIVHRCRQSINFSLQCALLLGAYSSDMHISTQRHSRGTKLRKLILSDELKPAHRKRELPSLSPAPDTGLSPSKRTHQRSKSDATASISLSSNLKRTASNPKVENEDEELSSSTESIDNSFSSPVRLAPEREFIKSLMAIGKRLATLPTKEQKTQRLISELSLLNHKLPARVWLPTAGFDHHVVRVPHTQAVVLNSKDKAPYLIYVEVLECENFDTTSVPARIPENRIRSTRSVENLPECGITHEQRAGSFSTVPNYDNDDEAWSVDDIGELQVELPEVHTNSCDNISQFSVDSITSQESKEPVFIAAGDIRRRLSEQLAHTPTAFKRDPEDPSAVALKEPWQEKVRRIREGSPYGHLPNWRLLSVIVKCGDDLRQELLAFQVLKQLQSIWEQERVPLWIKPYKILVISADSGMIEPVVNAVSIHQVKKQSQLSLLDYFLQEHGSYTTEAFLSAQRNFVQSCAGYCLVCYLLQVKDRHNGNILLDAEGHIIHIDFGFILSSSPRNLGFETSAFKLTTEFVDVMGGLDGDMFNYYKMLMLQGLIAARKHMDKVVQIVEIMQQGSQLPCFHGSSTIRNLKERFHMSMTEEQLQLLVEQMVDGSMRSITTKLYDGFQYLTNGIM

SMILES	inhibition [1] [%]	inhibition [2] [%]	inhibition [3] [%]	inhibition [4] [%]	inhibition [5] [%]	inhibition [6] [%]	inhibition [7] [%]	inhibition [8] [%]	inhibition [9] [%]	inhibition [10] [%]	inhibition [11] [%]	inhibition [12] [%]	inhibition [13] [%]	inhibition [14] [%]	inhibition [15] [%]	inhibition [16] [%]	inhibition [17] [%]	inhibition [18] [%]	inhibition [19] [%]	inhibition [20] [%]
O=S(=O)(CCNCc1ccc(-c2ccc3ncnc(Nc4ccc(OCc5cccc(F)c5)c(Cl)c4)c3c2)o1)c1ccccc1	6	-1.7	3.71	16.1	14	6.03	6.99	6.05	5.53	3.55	5.41	-1.17	-1.46	5.28	5.59	0.47	6.33	-6.34	-9.91	1.07
CCNC(=O)O[C@H]1CN[C@H](C#Cc2cc3ncnc(Nc4ccc(OCc5cccc(F)c5)c(Cl)c4)c3s2)C1	1.29	1.52	0.88	1.94	5.4	4.81	-1.11	1.7	2.64	-0.39	0.98	-1.03	-0.8	3.18	29	2.96	17.2	-1.09	0.43	0.82
CCc1nn2ncccc2c1-c1ccnc(NC2CC2)n1	4.9	-0.73	-0.47	4.19	7.08	5.64	7.82	3.24	3.22	2.35	3.05	-1.37	-0.37	1.28	1.26	0.07	0.87	5.11	8.09	-2.72
NC(=O)c1sc(-n2cnc3ccc(C(F)(F)F)cc32)cc1OCc1ccccc1Br	0.62	-1.67	-0.41	8.95	10.3	2.71	5.44	-1.12	3.69	1.64	2.37	-1.69	-2.85	3.78	4.29	1.52	4.21	-2.33	-2.08	2.38
COc1cccc(-n2ncc3c(N/N=C/c4ccc(F)cc4)ncnc32)c1	3.8	-0.53	1.02	2.2	7.4	4.13	6.02	6.87	6.81	-0.23	1.41	-0.75	2.6	3.46	19.1	0.55	17.3	-4.22	-5.29	2.72
O=C(O[C@H]1CN[C@H](C#Cc2cc3ncnc(Nc4ccc(Cc5ccccc5)cc4)c3s2)C1)N1CCOCC1	2.11	-2.44	-1.14	4.54	2.37	0.92	4.95	2.02	0.36	1.75	1.72	-2.56	-2.4	3.61	11.2	1.42	8.98	0.59	-0.78	0.79
COc1cc2c(cc1Nc1nc(Nc3ccsc3C(N)=O)c3cc[nH]c3n1)N(C(=O)CN(C)C)CCC2(C)C	3.62	0.09	3.51	4.03	10.7	5.19	8.81	2.03	9.12	1.64	4.23	-1.82	15.8	4.65	5.27	2.82	13.9	-0.32	-1.38	3.22
COC(=O)c1sc(-n2cnc3cc(OC)c(OC)cc32)cc1OCc1ccccc1C(F)(F)F	2.3	-0.91	-2.27	2.39	9.56	6.02	8.21	-0.67	4.4	0.89	2.9	-3.05	-6.39	4.25	4.16	2.55	4.61	-0.98	-2.56	-3.91
c1ccc(COc2ccc(Nc3ncnc4ccc(-c5ccco5)cc34)cc2)cc1	1.18	-1.34	-0.68	2.18	2.81	1.43	0.27	0.6	-0.53	0.76	0.69	-1.86	-1.65	0.06	2.59	3.33	4.52	-1.76	-1.04	1.84
N#Cc1c(NC(=O)CN2CCOCC2)sc2c1CCCC2	6.78	-1.65	2.65	5.67	9.2	1.86	7.38	6	5.61	3.4	3.63	-1.48	3.81	3.43	3.19	0.47	0.45	0.92	-0.98	0.08
Cc1ccc2c(-c3ccnc(Nc4ccccc4)n3)c(-c3ccc(F)cc3)nn2n1	14.5	1.07	1.53	71	88.5	34.1	73.3	-0.61	5.7	0.48	2.32	-1.57	-2.42	2.88	0.97	2.44	4.54	2.52	1.56	0
Nc1nc(-c2cccc(Cl)c2)c(-c2ccc3ncccc3n2)s1	2.62	-1.86	0.63	8.73	50	5.89	19.1	3.72	5.27	8.76	3.06	0.23	2.87	4.68	8.41	2.57	6.4	0.45	-3.79	-1.31
